Test results as given in PubChem BioAssay (NCI).
Compounds without any hit were thinned out: in the full panel of roughly 79,000, 15% have a hit. Rule as the data show it: active = growth inhibition above about 70%; inactive = the rest.

Experiments:
[1] = NCI Yeast Anticancer Drug Screen. Data for the rad52 strain (AID 147);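 also: 0% = growth of vehicle-treated control cultures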; settings: S. cerevisiae rad52 mutant growth inhibition, stronger effect = higher value
How it was run: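 Vehicle-treated cultures served as the reference for growth inhibition of compound-exposed yeast bearing a DNA repair mutation.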

[2] = NCI Yeast Anticancer Drug Screen. Data for the wt1 strain (AID 149);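 also: 0% = growth of vehicle-treated wt1 cultures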; settings: S. cerevisiae wt1 strain (SPY 50644) growth inhibition, stronger effect = higher value
How it was run: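 wt1 strain grown with compound or vehicle; inhibition taken from the growth difference.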

[3] = NCI Yeast Anticancer Drug Screen. Data for the rad50EPP+ strain (AID 151);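 also: 0% = growth of vehicle-treated control cultures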; settings: S. cerevisiae rad50 mutant strain, stronger effect = higher value
How it was run: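 In this screen, rad50EPP+ yeast were exposed to compounds. Growth inhibition was scored against vehicle-treated controls.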

[4] = NCI Yeast Anticancer Drug Screen. Data for the mgt1 strain (AID 153); settings: S. cerevisiae mgt1 mutant growth inhibition, stronger effect = higher value
How it was run: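 mgt1 strain exposed; growth vs vehicle control recorded as inhibition.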

[5] = NCI Yeast Anticancer Drug Screen. Data for the rad50 strain (AID 155);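 also: 0% = growth of vehicle-only cultures of the same strain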; settings: S. cerevisiae rad50 strain growth inhibition, stronger effect = higher value
How it was run: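 DNA repair mutant yeast, compound exposure, growth read-out; inhibition is taken relative to vehicle.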

[6] = NCI Yeast Anticancer Drug Screen. Data for the mec2-1 strain (AID 157); settings: S. cerevisiae mec2-1 strain, stronger effect = higher value
How it was run: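 Vehicle-treated cultures served as reference for growth inhibition of compound-exposed mec2-1 yeast.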

[7] = NCI Yeast Anticancer Drug Screen. Data for the rad14 strain (AID 159);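 also: 0% = growth of vehicle-treated control cultures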; settings: S. cerevisiae rad14 strain growth inhibition, stronger effect = higher value
How it was run: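 DNA repair-defective yeast, compound-exposed; % growth inhibition derived by comparison with vehicle-treated controls.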

[8] = NCI Yeast Anticancer Drug Screen. Data for the sgs1 mgt1 strain (AID 161);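 also: 0% = growth of cultures given vehicle only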; settings: S. cerevisiae sgs1 mgt1 strain, stronger effect = higher value
How it was run: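 Mutant yeast exposed to compound; growth scored against vehicle-only wells.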

[9] = NCI Yeast Anticancer Drug Screen. Data for the CLN2oe strain (AID 163);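 also: 0% = growth of vehicle-only control cultures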; settings: S. cerevisiae CLN2oe strain, stronger effect = higher value
How it was run: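 Inhibition relative to vehicle-treated yeast is reported. Cells: strain with genetic alteration in cell-cycle control, grown with compound.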

[10] = NCI Yeast Anticancer Drug Screen. Data for the cln2 rad14 strain (AID 165);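 also: 0% = growth equal to vehicle treated cultures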; settings: S. cerevisiae cln2 rad14 strain, stronger effect = higher value
How it was run: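 Each compound was tested on cln2 rad14 yeast. Inhibition of growth was calculated against vehicle-exposed controls.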

[11] = NCI Yeast Anticancer Drug Screen. Data for the bub3 strain (AID 167); settings: S. cerevisiae bub3 mutant strain, stronger effect = higher value
How it was run: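 In this screen, a yeast mutant lacking normal mitotic checkpoint function is challenged with compound. Relative growth versus vehicle gives the inhibition value.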

[12] = NCI Yeast Anticancer Drug Screen. Data for the mlh1 strain (AID 171);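 also: 0% = growth of vehicle-treated control cultures of the same strain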; settings: S. cerevisiae mlh1 strain growth inhibition, stronger effect = higher value
How it was run: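 Vehicle-normalised growth inhibition of a repair- or checkpoint-altered yeast strain following compound treatment.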

[13] = NCI Yeast Anticancer Drug Screen. Data for the sgs1 strain (AID 173);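 also: 0% = growth of vehicle-only control cultures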; settings: S. cerevisiae sgs1 mutant, stronger effect = higher value
How it was run: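 Screen format: yeast with repair or checkpoint alterations, compound exposure, growth read relative to vehicle.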

[14] = NCI Yeast Anticancer Drug Screen. Data for the mlh1 rad18 strain (AID 175); settings: S. cerevisiae mlh1 rad18 strain growth inhibition, stronger effect = higher value
How it was run: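 Vehicle-treated cultures served as the reference for growth inhibition in a yeast strain carrying DNA damage repair alterations exposed to each compound.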

[15] = NCI Yeast Anticancer Drug Screen. Data for the rad18 strain (AID 177); settings: S. cerevisiae rad18 mutant growth inhibition, stronger effect = higher value
How it was run: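 Test articles were incubated with altered yeast defective in DNA damage repair. Results are given as inhibition of growth versus vehicle.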

[16] = at 5.0 µM (retest, dose inferred, filed as 0.5)
[17] = at 50.0 µM (retest, dose inferred, filed as 5.0)

Measured: growth inhibition

CCN(CC)CCCNc1ccc([N+](=O)[O-])c2nc3ccc(OC)cc3c(NCCCN(CC)CC)c12
inactive: [1]; at 1.2 µM 15% | [1]; at 3.7 µM 6% | [1]; at 11.0 µM 9% | [1]; at 33.0 µM 11% | [1]; at 100.0 µM 19% | [2]; at 1.2 µM -81% | [2]; at 3.7 µM 0% | [2]; at 11.0 µM -2% | [2]; at 33.0 µM -2% | [2]; at 100.0 µM 0% | [3]; at 1.2 µM 0% | [3]; at 3.7 µM 3% | [3]; at 11.0 µM 4% | [3]; at 33.0 µM 9% | [3]; at 100.0 µM 13% | [4]; at 1.2 µM 2% | [4]; at 3.7 µM 2% | [4]; at 11.0 µM 3% | [4]; at 33.0 µM 1% | [4]; at 100.0 µM 1% | [5]; at 1.2 µM -2% | [5]; at 3.7 µM -1% | [5]; [16] 23% | [5]; at 11.0 µM -1% | [5]; at 33.0 µM 4% | [5]; [17] 18% | [5]; at 50.0 µM 66.5% | [5]; at 100.0 µM 9% | [6]; at 1.2 µM -1% | [6]; at 3.7 µM 2% | [6]; [16] 6% | [6]; at 11.0 µM -2% | [6]; at 33.0 µM 1% | [6]; [17] 26% | [6]; at 50.0 µM 5.05% | [6]; at 100.0 µM 1% | [7]; at 1.2 µM -1% | [7]; at 3.7 µM 0% | [7]; at 11.0 µM -1% | [7]; at 33.0 µM 0% | [7]; at 100.0 µM 1% | [8]; [16] -8% | [8]; [17] 20% | [8]; at 50.0 µM 13% | [9]; at 1.2 µM -10% | [9]; at 3.7 µM -9% | [9]; at 11.0 µM -4% | [9]; at 33.0 µM -6% | [9]; at 100.0 µM -2% | [10]; [16] 43% | [10]; [17] 57% | [10]; at 50.0 µM 24.8% | [11]; at 1.2 µM -6% | [11]; at 3.7 µM -7% | [11]; [16] 14% | [11]; at 11.0 µM -7% | [11]; at 33.0 µM -6% | [11]; [17] 6% | [11]; at 50.0 µM 13.4% | [11]; at 100.0 µM -4% | [12]; at 1.2 µM 0% | [12]; at 3.7 µM -2% | [12]; at 11.0 µM 0% | [12]; at 33.0 µM -2% | [12]; at 100.0 µM -1% | [13]; at 1.2 µM 2% | [13]; at 3.7 µM 5% | [13]; at 11.0 µM 2% | [13]; at 33.0 µM 1% | [13]; at 100.0 µM 1% | [14]; [16] 13% | [14]; [17] 37% | [14]; at 50.0 µM 0.2% | [15]; at 1.2 µM 0% | [15]; at 3.7 µM 0% | [15]; at 11.0 µM 6% | [15]; at 33.0 µM 4% | [15]; at 100.0 µM 7%
